Hit rate of the full screen: of about 2,400 compounds, about 1,800 (75%) were called active.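 Rule for the calls: active = inhibition above the primary screen limit, the mean inhibition of all tested compounds plus 3 SD (cut at about 25% in these data); inactive = the rest.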 So high a share suggests a set chosen from earlier hits. Only a sample is shown.

This passage reports inhibition results from PubChem BioAssay AID2149 (The Scripps Research Institute Molecular Screening Center, 2009).

The experiment concerns tRNA 2'-phosphotransferase TPT1 [Candida albicans SC5314]. The experiment in a line: tRNA 2'-phosphotransferase enzyme inhibition – biochemical, fluorescence polarization, triplicate, confirmation (AID 2149). To be noted: recombinant caTPT1, fluorescence polarization, RNase T1 coupled; at 5 µM; stronger effect = higher value. In general terms: In fluorescence polarisation assays a small probe gives low polarisation when free and higher when bound to something large.
With `CCN(CC)c1ccc(/C=N/Nc2nc(C)cc(C)n2)c(O)c1`, the inhibition (usually the drop in the measured response relative to a control, in per cent) is 34% (active).

For `COc1ccc(N=C(C)c2sc3ccccc3c2O)cc1`, the inhibition is 70.2% (active).

Take `Cc1ccc(-n2c(C)cc(/C=N/Nc3ccc([N+](=O)[O-])cn3)c2C)c(C)c1`: the inhibition was 60.9% (active).

Consider `Nc1c(C(=O)c2cccs2)sc2nsc(SCCN3CCCCC3)c12`, for which the inhibition is 67.7% (active).

On to `Cc1ccc(Nc2nc(Cl)c(C=O)s2)cc1`, for which the inhibition is 67.3% (active).

Take `Cc1cccn2c(=O)c(/C=C3\SC(=S)N(CC(C)C)C3=O)c(NCCCOC(C)C)nc12`: the inhibition is 119% (active).

Take `CS(=O)(=O)c1ccc2c(c1)SC1=NC(=O)/C(=C/c3ccco3)C(=N)N12`: the inhibition is 44.3% (active).

As to `O=C(O)C(c1ccccc1)N1C(=O)/C(=C\c2ccc(-c3cccc(Cl)c3)o2)SC1=S` (stereo not given), the inhibition is 151% (active).

In the case of `Cn1cccc1/C=C1\SC(=S)N(NC(=O)c2ccc(Cl)cc2)C1=O`, the inhibition was 101% (active).

With `CCOC(=O)C1=C(C)Nc2sc(C(=O)c3ccc(Br)cc3)c(N)c2C1c1ccc(C(=O)OC)cc1` (stereo not given), the inhibition was 29.3% (active).

For `CN1/C(=C\C=C2\N=C(c3ccc(F)cc3)OC2=O)C(C)(C)c2ccccc21`, the inhibition was 151% (active).

Turning to `Cn1ccc(=NC=C(C#N)C#N)c2ccccc21`, the inhibition is 25.4% (active).

Take `COc1cc(/C=C(\C#N)c2nc3ccccc3[nH]2)ccc1O`: the inhibition is 112% (active).

Turning to `Cc1ccc(Nc2ccccc2N)cc1`, the inhibition was 25.8% (active).

Regarding `Cc1c(C(=O)OC(C)C)sc(NC(=O)c2cccnc2)c1C#N`, the inhibition is 26% (active).

On to `Cc1cc(/C=N/Nc2ccc([N+](=O)[O-])cn2)c(C)n1-c1cccc(C(=O)O)c1`, for which the inhibition was 54.5% (active).

Take `Cc1ccc(CSCC2Nc3ccc(C(=O)N4CCN(c5ccc(F)cc5)CC4)cc3NC2=O)cc1` (stereo not given): the inhibition was 16.1% (inactive).

`CC1=CC2=NC(=O)/C(=C/c3coc4ccccc4c3=O)C(=N)N2O1`: the inhibition is 34% (active).

For `CCOC(=O)c1c(NC(=S)Nc2ccccc2)sc2c1CCN(C)C2`, the inhibition is 42.8% (active).

As to `CN(C)c1ccc(/C=C2\NC(=S)N(Cc3ccccc3)C2=O)cc1`, the inhibition is 160% (active).

Regarding `CCN1/C(=C/c2ccc3ccc(C)cc3[n+]2CC)Sc2ccccc21`, the inhibition was 44.2% (active).

For `O=C(C[n+]1cc(Br)cc2ccccc21)c1ccc(F)cc1`, the inhibition was 37.5% (active).

Turning to `CCC(=C/c1sc2ccc3ccccc3c2[n+]1C)/C=C1\Sc2ccc3ccccc3c2N1C`, the inhibition is 84.5% (active).

Take `CCOC(=O)/C(C#N)=C/c1ccc(N2CCN(Cc3ccccc3)CC2)cc1`: the inhibition is 81.9% (active).

Take `COC(=O)c1[nH]c2cccc(C)c2c1NC(=O)CN1CCCc2ccccc21`: the inhibition was 19% (inactive).

`CN1C(=O)/C(=C/C=C2\SCCN2C)OC1=S`: the inhibition was 172% (active).

For the compound `Nc1nonc1-n1nnc(C(=O)N/N=C/c2cc(Br)ccc2O)c1CSC1=NCCS1`, the inhibition was 37.7% (active).

With `Cc1cc(C)c(/C=C2\C(=O)Nc3ccccc32)[nH]1`, the inhibition was 113% (active).

Take `COc1cc(/C=C2/SC(=S)N(Cc3ccccc3)C2=O)cc(OC)c1O`: the inhibition is 98.5% (active).

Turning to `CC(C)c1ccc(Nc2nnc(SCC(=O)c3nnc(-c4ccccc4)o3)s2)cc1`, the inhibition is 21.4% (inactive).

As for `Cc1ccc(N=C2NC(=O)/C(=C/C=C/c3ccco3)S2)cc1C`, the inhibition is 23.8% (inactive).

`COc1cc2c(cc1O)[C@H](Cc1ccc(Oc3cc(C[C@@H]4NCCc5cc(OC)c(O)cc54)ccc3O)cc1)NCC2`: the inhibition was 33.8% (active).

Consider `CCOc1cc(/C=C(\C#N)c2nc(-c3cccs3)c(NC(C)=O)s2)ccc1O`, for which the inhibition was 90.5% (active).

For the compound `O=C(Cc1nc2ccccc2[nH]c1=O)c1ccc(Cl)cc1`, the inhibition is 57.8% (active).

As for `N#C/C(=C(/O)COC(=O)COc1ccc(Cl)cc1)c1nc2ccccc2[nH]1`, the inhibition was 40.6% (active).

Regarding `O=S(=O)(O)Oc1c[nH]c2ccccc12`, the inhibition is 35.9% (active).

With `CN(c1ccccc1)c1ccc(/C=c2\s/c(=C(/C#N)C(=O)C(C)(C)C)n(Cc3ccco3)c2=O)cc1`, the inhibition was 127% (active).

As for `N#C/C(=C/c1ccc(N2CCOCC2)o1)C(=O)N1CCOCC1`, the inhibition is 184% (active).

Consider `CN(C)CCCn1c(N)c(C#N)c2nc(C#N)c(C#N)nc21`, for which the inhibition is 45.1% (active).

As for `Cc1cc(O)c(C(=O)/C=C/c2c(F)c(F)c(F)c(F)c2F)c(=O)o1`, the inhibition was 63.4% (active).

As to `Cc1ccc2cc(/C=N/Nc3ccc(C(=O)O)cc3)c(Cl)nc2c1`, the inhibition was 35.9% (active).

Turning to `O=C(N/N=C/c1sc(N2CCCCC2)nc1-c1cccs1)c1cccnc1`, the inhibition was 44.1% (active).

Regarding `N#C/C(=C\c1ccc(N2CCOCC2)o1)C(=O)N1CCOCC1`, the inhibition is 170% (active).

On to `COc1cc(N2CCCC2)c(OC)cc1/C=C(/C#N)c1cccc(Br)c1`, for which the inhibition is 68.1% (active).

Regarding `Cc1cccc2cc3c(N)c(C(=O)N4CCCc5ccccc54)sc3nc12`, the inhibition was 51.9% (active).

With `CCOc1nnc(C)c2c(C)n(-c3cccc(Cl)c3)nc12`, the inhibition is 76.5% (active).

Consider `Oc1ccc(/C=N/Nc2nc(-c3ccccc3F)nc3ccccc23)c(O)c1`, for which the inhibition was 29.1% (active).

Take `CCOC(=O)/C(C#N)=C/c1ccc(N2CCCCC2)cc1`: the inhibition is 126% (active).

Take `COc1cc(/C=C(\C#N)c2nc3c(s2)CC(C)CC3)ccc1O` (stereo not given): the inhibition is 130% (active).

Regarding `CCOc1ccc(/C=C2\SC(=S)N(NC(=O)c3ccncc3)C2=O)cc1OC`, the inhibition was 51.7% (active).

`COc1ccccc1/C=N/Nc1nc(C)c(C(C)=O)s1`: the inhibition is 33.1% (active).

As to `CN1C(=O)/C(=C\c2ccc(-c3ccccc3)o2)SC1=S`, the inhibition is 79.6% (active).

For the compound `O=[N+]([O-])c1ccc(N/N=C/c2ccccc2)cc1`, the inhibition was 41.6% (active).

With `Cc1ccc(-c2nn(-c3ccccc3)cc2/C=C2\SC(=S)N(CCCCCC(=O)O)C2=O)o1`, the inhibition is 68.6% (active).

As for `CCOc1ccc(-n2c(O)c(/C=N/c3ccnn3Cc3ccncc3)c3ccccc3c2=O)cc1`, the inhibition was 80.4% (active).

On to `N#C/C(=C/c1ccc(N2CCCCC2)o1)C(=O)NCCc1c[nH]c2ccccc12`, for which the inhibition is 191% (active).

`COc1cc(/C=C2/C(=O)NN(c3cccc(Cl)c3)C2=O)cc(Br)c1O`: the inhibition is 153% (active).

`CC(=O)n1c(C=Nc2ccccc2)c(O)c2ccccc21`: the inhibition was 73.1% (active).

Take `CSC1=N/C(=C\C=C\c2cccs2)C(=O)S1`: the inhibition is 52.8% (active).

As to `Cc1ccc2[nH]c(=O)c(CN3CCCCC3)c(-c3ccccc3)c2c1`, the inhibition is 2.06% (inactive).
